From PubChem BioAssay AID1159580 (chemical genetic matrix, 2015)
Values joined by “and” are separate entries in the source; they are usually repeats but may differ in a detail not shown here. Equal entries are not always repeated. The whole screen tested about 5,500 compounds, of which about 2,000 (36%) were called active. About 18% were inconclusive and are not listed. Rule as the data show it: active = normalized growth mostly below about 0.91 (no sharp cut-off); inconclusive = no clear call, values can overlap the other calls; inactive = mostly above about 0.92. The list shows a part of the results.

Assay: chemical genetic growth profiling, strain panel (AID 1159580);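 also: tested at 20 µM; growth read once vehicle control cultures reached saturation at 30 °C; 1 = growth at the plate median or of vehicle wells; lower values mean less growth of the strain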
Conditions: S. cerevisiae deletion strains, growth OD

Measured: normalized growth

C[C@H](CCC(=O)O)[C@H]1CCC2C3C(=O)CC4CC(=O)CC[C@]4(C)C3CC(=O)[C@@]21C (some centres not stated)
active: locus YMR231W, strain pep5, hits give low values 0.906
inactive: locus YAL021C, strain ccr4, hits give low values 0.908 | locus YAL026C, strain drs2, hits give low values 0.99 | locus YAL030W, strain snc1, hits give low values 0.963 | locus YBL061C, strain skt5, hits give low values 0.99 | locus YBR009C, strain hhf1, hits give low values 0.992 | locus YBR021W, strain FUR4, hits give low values 1.01 | locus YBR023C, strain chs3, hits give low values 0.987 | locus YBR171W, strain sec66, hits give low values 0.956 | locus YBR229C, strain ROT2, hits give low values 1.01 | locus YBR231C, strain swc5, hits give low values 0.967 | locus YBR279W, strain paf1, hits give low values 0.994 | locus YCL011C, strain gbp2, hits give low values 0.991 | locus YCL016C, strain dcc1, hits give low values 1.02 | locus YCL029C, strain bik1, hits give low values 1.01 | locus YCL061C, strain MRC1, hits give low values 0.972 | locus YCL069W, strain vba3, hits give low values 0.978 | locus YCR088W, strain abp1, hits give low values 0.987 | locus YDL005C, strain med2, hits give low values 0.952 | locus YDL035C, strain GPR1, hits give low values 1.02 | locus YDL040C, strain nat1, hits give low values 0.976 | locus YDL074C, strain BRE1, hits give low values 1 | locus YDL101C, strain DUN1, hits give low values 1.01 | locus YDL134C, strain PPH21, hits give low values 1.02 | locus YDL185W, strain tfp1, hits give low values 1.01 | locus YDL192W, strain arf1, hits give low values 1 | locus YDR001C, strain nth1, hits give low values 0.969 | locus YDR069C, strain doa4, hits give low values 0.951 | locus YDR101C, strain arx1, hits give low values 1.02 | locus YDR137W, strain rgp1, hits give low values 0.999 | locus YDR159W, strain sac3, hits give low values 0.937 | locus YDR162C, strain NBP2, hits give low values 1.02 | locus YDR195W, strain ref2 0.937 | locus YDR297W, strain sur2, hits give low values 0.981 | locus YDR318W, strain mcm21, hits give low values 1 | locus YDR334W, strain swr1, hits give low values 0.957 | locus YDR335W, strain msn5, hits give low values 0.978 | locus YDR388W, hits give low values 1 | locus YDR392W, strain spt3, hits give low values 1.06 | locus YDR502C, strain sam2, hits give low values 0.998 | locus YEL003W, strain gim4, hits give low values 0.979 | locus YEL037C, strain rad23, hits give low values 0.983 | locus YEL061C, strain CIN8 (second series), hits give low values 0.962 | locus YEL061C, strain CIN8, hits give low values 1.01 | locus YER015W, strain faa2, hits give low values 0.991 | locus YER016W, strain bim1, hits give low values 1.04 | locus YER110C, hits give low values 1.01 | locus YER111C, strain swi4, hits give low values 0.974 | locus YER155C, strain BEM2 (second series), hits give low values 0.961 | locus YER155C, strain BEM2, hits give low values 1 | locus YER167W, strain BCK2, hits give low values 1.01 | locus YFR010W, strain ubp6, hits give low values 0.965 | locus YGL078C, strain dbp3, hits give low values 1.01 | locus YGL086W, strain mad1, hits give low values 1.01 | locus YGL167C, strain pmr1, hits give low values 0.947 | locus YGL173C, strain kem1, hits give low values 0.962 | locus YGL227W, strain vid30, hits give low values 0.97 | locus YGL240W, strain doc1, hits give low values 0.948 | locus YGL248W, strain PDE1, hits give low values 1 | locus YGL253W, strain hxk2, hits give low values 1 | locus YGR135W, strain pre9, hits give low values 0.994 | locus YGR252W, strain gcn5, hits give low values 0.972 | locus YHR013C, strain ard1, hits give low values 1 | locus YHR027C, strain rpn1, hits give low values 0.988 | locus YHR030C, strain SLT2, hits give low values 1.01 and 1.03 | locus YHR079C, strain IRE1 (second series), hits give low values 0.997 | locus YHR079C, strain IRE1, hits give low values 1 | locus YHR094C, strain hxt1, hits give low values 1.01 | locus YHR129C, strain ARP1, hits give low values 1.01 | locus YHR142W, strain chs7, hits give low values 0.957 | locus YHR200W, strain rpn10, hits give low values 1 | locus YIL066C, strain RNR3, hits give low values 1.02 | locus YIL073C, strain SPO22, hits give low values 1.01 | locus YIL125W, strain kgd1, hits give low values 1.01 | locus YIR030C, strain dcg1, hits give low values 1.01 | locus YJL092W, strain hpr5, hits give low values 0.971 | locus YJL095W, strain BCK1 (second series), hits give low values 0.969 | locus YJL095W, strain BCK1, hits give low values 1 and 1.02 | locus YJL115W, strain asf1, hits give low values 0.978 | locus YJL129C, strain trk1, hits give low values 0.962 | locus YJL134W, strain LCB3, hits give low values 1.01 | locus YJL154C, strain vps35, hits give low values 0.958 | locus YJL164C, strain tpk1, hits give low values 1.01 | locus YJL166W, strain qcr8, hits give low values 0.916 | locus YJL168C, strain set2, hits give low values 1 | locus YJL187C, strain SWE1 (second series), hits give low values 1.01 | locus YJR043C, strain POL32, hits give low values 1.01 | locus YJR066W, strain TOR1, hits give low values 0.971 | locus YJR075W, strain HOC1, hits give low values 1.02 | locus YKL009W, strain mrt4, hits give low values 0.992 | locus YKL068W, hits give low values 1.01 | locus YKL085W, strain MDH1 (second series), hits give low values 1.02 | locus YKL085W, strain MDH1, hits give low values 1.02 | locus YKL160W, strain elf1, hits give low values 0.985 | locus YKR001C, strain vps1, hits give low values 1.01 | locus YKR026C, strain gcn3, hits give low values 0.972 | locus YLL001W, strain dnm1, hits give low values 0.923 | locus YLL026W, hits give low values 0.987 | locus YLL041C, strain sdh2, hits give low values 0.978 | locus YLR027C, strain aat2, hits give low values 0.993 | locus YLR039C, strain RIC1, hits give low values 0.955 | locus YLR058C, strain SHM2, hits give low values 1.01 | locus YLR102C, strain apc9, hits give low values 0.999 | locus YLR113W, strain HOG1, hits give low values 1.03 | locus YLR221C, strain rsa3, hits give low values 1.04 | locus YLR258W, strain gsy2, hits give low values 0.982 | locus YLR262C, strain YPT6 (second series), hits give low values 0.926 | locus YLR262C, strain YPT6, hits give low values 1.05 | locus YLR268W, strain sec22, hits give low values 1 | locus YLR320W, strain mms22, hits give low values 1 | locus YLR330W, strain CHS5, hits give low values 1.01 | locus YLR342W, strain FKS1 (second series), hits give low values 1 | locus YLR342W, strain FKS1, hits give low values 0.972 | locus YLR357W, strain rsc2, hits give low values 0.917 | locus YLR370C, strain arc18, hits give low values 0.987 | locus YLR371W, strain rom2, hits give low values 1 | locus YLR384C, strain iki3, hits give low values 0.976 | locus YLR418C, strain cdc73, hits give low values 0.981 | locus YML016C, strain PPZ1, hits give low values 1.01 | locus YML032C, strain rad52, hits give low values 0.994 | locus YML120C, strain ndi1, hits give low values 0.967 | locus YML124C, strain tub3, hits give low values 0.995 | locus YMR058W, strain fet3, hits give low values 0.976 | locus YMR078C, strain ctf18, hits give low values 1.01 | locus YMR125W, strain sto1, hits give low values 0.93 | locus YMR129W, hits give low values 0.993 | locus YMR205C, strain PFK2, hits give low values 0.953 | locus YMR223W, strain ubp8, hits give low values 1 | locus YMR307W, strain GAS1, hits give low values 1.05 | locus YNL067W, strain RPL9B, hits give low values 1.01 | locus YNL071W, strain lat1, hits give low values 0.975 | locus YNL153C, strain GIM3, hits give low values 0.996 | locus YNL183C, strain NPR1, hits give low values 0.982 | locus YNL209W, strain ssb2, hits give low values 0.99 | locus YNL233W, strain BNI4, hits give low values 1.01 | locus YNL248C, strain rpa49, hits give low values 1 | locus YNL250W, strain rad50, hits give low values 0.995 | locus YNL271C, strain bni1, hits give low values 0.996 | locus YNL298W, strain CLA4, hits give low values 1 | locus YNL307C, strain MCK1, hits give low values 1 | locus YNL322C, strain KRE1 (second series), hits give low values 0.975 | locus YNL322C, strain KRE1, hits give low values 1.02 | locus YNR049C, strain mso1, hits give low values 0.983 | locus YNR052C, strain pop2, hits give low values 1 | locus YOL012C, strain htz1 1.17 | locus YOL147C, strain pex11, hits give low values 1.01 | locus YOR001W, strain rrp6, hits give low values 0.965 | locus YOR061W, strain CKA2, hits give low values 1.01 | locus YOR069W, strain VPS5, hits give low values 1.01 | locus YOR070C, strain gyp1, hits give low values 0.995 | locus YOR080W, strain dia2, hits give low values 0.947 | locus YOR083W, strain WHI5, hits give low values 0.964 | locus YOR106W, strain vam3, hits give low values 0.924 | locus YOR136W, strain idh2, hits give low values 1 | locus YOR144C, strain elg1, hits give low values 1.01 | locus YOR184W, strain ser1, hits give low values 0.999 | locus YOR231W, strain MKK1, hits give low values 1.03 | locus YOR265W, strain rbl2, hits give low values 0.971 | locus YOR270C, strain vph1, hits give low values 0.988 | locus YOR290C, strain snf2, hits give low values 1.02 | locus YOR316C, strain cot1, hits give low values 1.01 | locus YPL051W, strain arl3, hits give low values 1.02 | locus YPL055C, strain LGE1, hits give low values 1.02 | locus YPL078C, strain atp4, hits give low values 0.929 | locus YPL106C, strain sse1, hits give low values 0.94 | locus YPL240C, strain hsp82, hits give low values 0.989 | locus YPL256C, strain CLN2, hits give low values 1.04 | locus YPR119W, strain clb2, hits give low values 1.01 | locus YPR141C, strain kar3, hits give low values 1.01 | locus YPR163C, strain tif3, hits give low values 1 | locus YPR167C, strain met16, hits give low values 1 | strain wtn01, hits give low values 0.988
